Assay outcomes from PubChem.
Beta cell apopt: beta cell apoptosis inhibition; protection from apoptosis, % (no concentration beside the values); AID 435005; INS-1E cytokine-induced death, ATP luminescence, 48 h; percent of positive-control rescue, neutral wells zero; 0.8% of 300,000 active;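 active means Every replicate reaches about 75%, or at least half do and their mean reaches it too, limit read from the data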;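 further: 0% = cytokine-treated negative control wells and 100% = positive control rescue; higher means more ATP so stronger rescue from cytokine killing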
CSC inhib: cancer stem cell inhibition | 1.1% of 300,000 active | cancer stem cell-like cells viability, luminescence | AID 2717 | inhibition, % at 7.5 µM; in the data active means inhibition above about 75%; tested in HMLE shEcad cells
Gli-Sufu block: antagonists of Gli-Sufu signaling; Sufu-KO-LIGHT fibroblasts, Gli luciferase reporter luminescence; inhibition, % at 5 µM; 0.74% of 340,000 active; AID 588413;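 active means inhibition above about 55%, limit read from the data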;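 further: 0% = DMSO-treated cells and 100% = wells with medium but no cells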
697 NFkB inh: lowers PMA/ionomycin-induced NF-kB signal in 697 B cells. 697 B-cell NF-kB luciferase reporter, 16 h. inhibition, % at 4 µM. 0.33% of 330,000 active; in the data active means inhibition above about 35%
Mdm2 MdmX PPI: inhibitors of human Mdm2/MdmX interaction; inhibition, % at 8 µM; O15151+Q00987; SaOS-2 split-luciferase Mdm2/MdmX complementation, luminescence; 3% of 330,000 active;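 active means inhibition of at least 50% at 8 µM in the primary screen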
Target sequence (O15151 whole entry, looked up): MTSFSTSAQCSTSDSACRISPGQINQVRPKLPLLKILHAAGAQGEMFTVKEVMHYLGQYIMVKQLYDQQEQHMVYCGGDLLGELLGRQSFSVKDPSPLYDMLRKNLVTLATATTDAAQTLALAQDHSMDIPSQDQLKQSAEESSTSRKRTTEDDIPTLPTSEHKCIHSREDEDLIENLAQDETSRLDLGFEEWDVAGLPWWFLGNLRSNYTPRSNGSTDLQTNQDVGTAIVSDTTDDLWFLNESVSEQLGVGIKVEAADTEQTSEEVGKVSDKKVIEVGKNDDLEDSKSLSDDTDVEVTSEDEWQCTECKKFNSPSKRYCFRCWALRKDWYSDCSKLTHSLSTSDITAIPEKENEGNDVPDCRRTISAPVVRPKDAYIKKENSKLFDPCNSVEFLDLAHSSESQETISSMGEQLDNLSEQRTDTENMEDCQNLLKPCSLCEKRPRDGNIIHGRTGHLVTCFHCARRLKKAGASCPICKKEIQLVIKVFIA
Target sequence (Q00987 whole entry, looked up): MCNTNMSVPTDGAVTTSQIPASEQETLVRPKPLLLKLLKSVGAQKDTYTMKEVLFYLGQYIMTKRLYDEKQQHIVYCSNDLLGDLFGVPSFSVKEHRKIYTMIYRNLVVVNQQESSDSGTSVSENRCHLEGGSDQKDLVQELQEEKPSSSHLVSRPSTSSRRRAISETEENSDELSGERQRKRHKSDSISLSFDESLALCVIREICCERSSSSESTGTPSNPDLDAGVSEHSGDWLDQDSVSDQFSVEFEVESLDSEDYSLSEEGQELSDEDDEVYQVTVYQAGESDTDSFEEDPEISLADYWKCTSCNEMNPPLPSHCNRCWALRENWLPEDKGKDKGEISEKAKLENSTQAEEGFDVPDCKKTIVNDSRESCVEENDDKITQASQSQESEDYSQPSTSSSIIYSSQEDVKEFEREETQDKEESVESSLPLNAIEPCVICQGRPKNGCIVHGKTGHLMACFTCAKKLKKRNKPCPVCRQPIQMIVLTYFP
Jurkat NFkB inh: lowers PMA/ionomycin-induced NF-kB signal in Jurkat cells; PMA/ionomycin-induced NF-kB luciferase reporter, luminescence; inhibition, % at 4 µM; 0.53% of 330,000 active; AID 435003; in the data active means inhibition above about 50%
Starred values were filed as active, the others as inactive; . = not tested or not shown. Rows were chosen to be rich in hits. Some 4.5% of all compounds tested hit in one or more screens of this group.

SMILES	Beta cell apopt	CSC inhib	Gli-Sufu block	697 NFkB inh	Mdm2 MdmX PPI	Jurkat NFkB inh
CN(/N=C/c1ccc(O)cc1O)c1nc(-c2ccccc2)cc(-c2ccccc2)n1	3.6	88.8*	.	-3.5	27.3	3.8
O=S(=O)(c1ccc(Cl)cc1)N1CCC(n2cnc3cc(C(F)(F)F)ccc32)CC1	10.0	84.8*	11.2	2.1	-3.6	10.4
COc1ccc(CNC(=O)C(=O)NCCC2CCCCN2S(=O)(=O)c2ccccc2)cc1 (centres undefined)	1.3	9.3	8.4	-3.6	1.7	-4.7
CN(c1ccccc1)c1ccc(/C=C/[N+](=O)[O-])cc1	89.2*	-1.0	-1.4	.	.	.
CC(C)(C)[C@H]1COC(=O)[C@@H](Cc2ccc(F)cc2)CC/C=C/C[C@@H](CC(=O)N[C@H](CO)Cc2ccccc2)C(=O)N1	-7.3	-17.3	5.1	11.5	10.4	13.6
O=[N+]([O-])c1cccc(NC(=S)Nc2nc(-c3ccc(Cl)cc3Cl)cs2)c1	46.1	93.0*	.	.	.	.
Cc1cc(NCc2ccccn2)n2nc(C)c(-c3ccccc3)c2n1	41.9	4.6	3.4	0.4	31.3	-6.2
Cc1[nH]nc(-c2ccc(O)cc2O)c1Oc1ccccc1	1.4	51.0	0.5	-28.5	39.1	19.9
CCCc1cc(=O)[nH]c(SCC(=O)c2cc(C)n(CC(F)(F)F)c2C)n1	1.7	-10.3	4.1	-12.0	8.2	2.1
Nc1ccccc1N=Cc1ccc(-c2cccc(Cl)c2)o1	7.6	76.6*	-47.1	-73.7	-19.3	-88.5
O=C(CC1Oc2ccccc2NC1=O)NCc1ccccc1 (centres undefined)	.	-2.0	7.1	13.2	3.3	-3.2
O=C(NCc1cccnc1)c1ccc(COc2ccccc2Cl)cc1	102.9*	7.5	22.4	-20.9	19.3	0.2
Cc1cc(C(=O)N/N=C/c2cc(N=Nc3ccccc3)ccc2O)n[nH]1	83.3*	108.7*	22.1	.	.	.
Cc1ccc(C(=O)NC(=S)N2CCN(C)CC2)cc1	-1.1	-11.8	-2.0	-15.7	-16.5	3.5
CC1CCN(c2nc(-c3cccnc3)nc3scc(-c4ccccc4)c23)CC1	9.1	94.7*	38.6	-11.1	17.0	2.4
CCC(=O)OCCNc1cc(Sc2nc3ccccc3s2)c2nonc2c1[N+](=O)[O-]	22.3	106.3*	2.7	9.6	40.2	-10.4
Cc1ccccc1OCC(=O)OCC(=O)Nc1cc(S(=O)(=O)N2CCCCC2)ccc1Cl	-5.1	-0.8	-2.6	12.5	20.4	3.4
O=C(Cc1ccc([N+](=O)[O-])cc1)N/N=C/c1ccc([N+](=O)[O-])o1	97.2*	-15.9	5.8	7.6	23.4	-5.0
COc1cccc(/C=N/NC(=O)c2cc3cc([N+](=O)[O-])ccc3s2)c1O	81.6*	106.1*	76.9*	.	.	.
COC(=O)c1sc(NC(=O)C2c3ccccc3Oc3ccccc32)c(C(=O)OC)c1C	115.5*	16.4	9.8	3.1	9.3	13.2
O=C(Nc1nccs1)c1ccc(COc2ccccc2Br)o1	1.1	195.6*	-25.0	-45.4	-9.9	-1.9
Cc1occc1C(=O)Nc1ccc(OCc2ccccc2)cc1	18.2	90.1*	-81.0	-85.4	-84.4	-81.8
COc1ccc(C(C)=O)cc1COC(=O)CSCC(=O)Nc1ccc(C)cc1	-6.1	5.5	-3.7	15.6	13.8	5.6
O=C(CCSc1nnc2scc(-c3ccccc3)n12)NCc1ccc2c(c1)OCO2	-1.9	-17.2	-3.9	6.5	-2.7	-2.4
O=C(CN1C(=O)c2ccccc2S1(=O)=O)c1ccc(F)c(F)c1	-4.3	-7.2	43.6	20.0	6.4	21.9
SMILES	Beta cell apopt	CSC inhib	Gli-Sufu block	697 NFkB inh	Mdm2 MdmX PPI	Jurkat NFkB inh
CNC(=O)c1ccsc1NC(=O)CS(=O)(=O)c1ccc(Cl)cc1	2.1	9.1	2.7	2.2	19.5	4.7
O=C(Nc1ccccc1C(=O)NC1CC1)c1ccc([N+](=O)[O-])o1	.	.	-11.2	-13.4	25.6	4.8
C[C@@H]1CN([C@@H](C)CO)C(=O)c2cccc(NS(C)(=O)=O)c2O[C@H]1CN(C)CC1CCCCC1	0.5	.	-3.7	0.4	7.8	-4.5
CCCOC(=O)c1ccc(Oc2c(-c3ccc(O)cc3O)n[nH]c2C)cc1	3.1	116.5*	-22.0	-35.8	23.5	-14.5
Clc1ccccc1OCc1nc(-c2ccccn2)no1	2.6	53.4	-118.4	-204.3	-142.1	-100.8
CCCn1c(NCc2ccccc2NS(=O)(=O)c2ccc(C)cc2)nc2ccccc21	16.6	75.0*	4.8	-9.5	31.5	3.7
Oc1cccc2ccc(/C=C/c3ccccc3Br)nc12	38.8	97.2*	8.9	-97.8	-12.5	-83.7
CCc1ccc(CN2CCCC(C(=O)Nc3ccc(-c4cscn4)cc3)C2)o1 (centres undefined)	1.0	6.9	-7.2	0.6	13.7	-9.1
